Source: PubChem (Broad Institute)
PD-1 reversal = reversal of PD-1 mediated T-cell inhibition; primary human CD4 T cells, PD-L1 beads, CellTiter-Glo 96 h; activation, % (concentration not given with the values); 29,000 tested, under 10 active; call rule not given here;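 further: 0% = median vehicle wells and 100% = positive control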
STK33 inh = blocks human STK33 kinase activity; 27,000 compounds, 0.44% hits; inhibition, % at 12.5 µM; ADP-Glo luminescence, MBP substrate; in the data active means inhibition above about 20%
Target sequence (Q9BYT3 whole entry, looked up): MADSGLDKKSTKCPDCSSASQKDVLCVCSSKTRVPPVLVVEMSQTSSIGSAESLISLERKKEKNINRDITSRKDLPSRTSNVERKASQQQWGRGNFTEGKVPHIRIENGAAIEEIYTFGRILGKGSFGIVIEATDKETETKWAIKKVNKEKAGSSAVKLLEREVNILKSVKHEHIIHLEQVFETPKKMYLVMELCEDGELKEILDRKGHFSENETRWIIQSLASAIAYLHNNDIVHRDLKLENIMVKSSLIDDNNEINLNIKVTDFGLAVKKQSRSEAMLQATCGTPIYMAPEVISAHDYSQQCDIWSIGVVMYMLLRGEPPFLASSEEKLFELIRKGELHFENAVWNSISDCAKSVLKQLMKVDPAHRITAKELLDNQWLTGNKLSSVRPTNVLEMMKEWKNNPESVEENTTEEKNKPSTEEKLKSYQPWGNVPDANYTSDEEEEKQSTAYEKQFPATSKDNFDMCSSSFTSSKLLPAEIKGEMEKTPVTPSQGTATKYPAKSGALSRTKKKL
NOMO-1 viab = STK33 inhibitor candidate reducing NOMO-1 cell viability | NOMO-1 AML viability, CellTiter-Glo luminescence, 72 h | inhibition, % (no concentration beside the values) | 37,000 compounds, 7.5% hits; in the data active means inhibition above about 80%
* marks the source's active call; other numbers are inactive results; ? = inconclusive; · = not tested or not shown. The entries come from a sample that favours hits as a whole.

SMILES	PD-1 reversal	STK33 inh	NOMO-1 viab
Cc1ccc(Nc2nnc(-c3ccc(C)c(S(=O)(=O)NCC4CCCO4)c3)c3ccccc23)cc1 (stereo not given)	-1	·	119*
COc1ccc(OC)c(NC(=O)COc2cc(C)cc(C)c2C)c1	-3	-1	23
N#Cc1cc2c(nc1SCC(=O)Nc1ccccc1OC(F)(F)F)CCCC2	·	4	-3
Cc1ccc(S(=O)(=O)Nc2ccc3c(c2)C(=O)N([C@H](C)CO)C[C@@H](C)[C@@H](CN(C)Cc2ccc(C(=O)Nc4ccccc4N)cc2)O3)cc1	-1	·	110*
C[C@H]1CN([C@@H](C)CO)C(=O)Cc2cc(NC(=O)Nc3ccccc3)ccc2O[C@@H]1CN(C)Cc1ccc(C(F)(F)F)cc1	1	0	54
C[C@@H]1CN([C@@H](C)CO)C(=O)c2cccc(NC(=O)Nc3ccc4c(c3)OCO4)c2O[C@H]1CN(C)Cc1ccc(Cl)c(Cl)c1	-7	·	102*
C[C@@H]1CCCCO[C@@H](CN(C)C(=O)Nc2ccc(C(F)(F)F)cc2)[C@@H](C)CN([C@H](C)CO)C(=O)c2cc(NS(=O)(=O)c3ccccc3)ccc2O1	·	-3	73
C/C(=C/CCC(CO)C1CCC2(C)C3CCC4C(C)(C)C(OC5OC(CO)C(O)C(O)C5O)CCC45CC35CCC12C)COC1OC(COC2OC(CO)C(O)C(O)C2O)C(O)C(O)C1O (stereo not given)	0	-2	-2
CCCCCCCCC/C=C/CCCCC(=O)C1C(=O)CCC(O)C1=O (stereo not given)	0	-8	109*
COc1ccc(CN(C)C[C@@H]2Oc3ccc(NC(=O)Nc4ccc(OC)cc4)cc3CC(=O)N([C@@H](C)CO)C[C@@H]2C)cc1	0	-3	2
COc1ccc(C(=O)CC2(O)C(=O)Nc3ccc(Cl)cc32)cc1OC (stereo not given)	-1	0	25
COc1ccc(/C=C/c2cc(O)cc(O[C@@H]3O[C@H](CO)[C@@H](O)[C@H](O)[C@H]3O)c2)cc1O	6	1	41
COc1ccc(C)cc1S(=O)(=O)N(C)CC(=O)Nc1ccccc1C(F)(F)F	-1	-2	27
COc1cc(C2OCC3C(C)C=C(C)C2C3C)ccc1O (stereo not given)	-4	-3	39
Nc1cc(N)nc(SCC(=O)Nc2ccc(Oc3ccccc3)cc2)n1	2	2	11
C=C1C(=O)O[C@@H]2[C@H]1[C@H](O)C[C@]1(C)[C@@H](O)CC=C(C)[C@@H]21	-3	-2	115*
COC(=O)c1ccc(C2C(C(=O)c3cc4ccccc4o3)C(=O)C(=O)N2Cc2ccncc2)cc1 (stereo not given)	3	-7	-27
Cc1cc(C)c(S(=O)(=O)NC(CC(=O)O)c2ccccc2)cc1C (stereo not given)	·	0	·
C[C@@H]1CN([C@H](C)CO)C(=O)Cc2cc(NS(=O)(=O)c3ccc(Cl)cc3)ccc2O[C@H]1CN(C)CC1CCCCC1	-1	2	127*
CCn1c(SCC(=O)Nc2ccccc2OC)nnc1-c1ccco1	1	-5	-17
C[C@@H]1CN([C@H](C)CO)C(=O)c2cccc(NC(=O)Nc3ccc(C(F)(F)F)cc3)c2O[C@H]1CN(C)CC1CCCCC1	-8	·	?
CS(=O)(=O)N(CC(=O)Nc1ccccc1C(F)(F)F)C1CCCCC1	1	-5	6
Cc1ccc([N+](=O)[O-])cc1NC(=O)CSc1nnc(-c2ccc(Br)cc2)o1	-2	0	23
N#Cc1ccc(C#N)c(-c2ccccc2)c1	0	·	7
C[C@H]1CN([C@@H](C)CO)C(=O)c2cccc(NC(=O)Nc3ccc4c(c3)OCO4)c2O[C@H]1CN(C)Cc1ccc(C(=O)Nc2ccccc2N)cc1	-1	·	140*
CC(=O)OC[C@]12[C@H](OC(C)=O)[C@H](OC(C)=O)[C@@H]3[C@@H](OC(C)=O)[C@@]14O[C@@]3(C)COC(=O)c1ncccc1CC[C@H](C)C(=O)O[C@@H]([C@H](O)[C@@H]2OC(=O)c1ccccc1)[C@]4(C)O	-6	-1	117*
COc1cc2ncnc(Nc3cccc(Br)c3)c2cc1OC	6	0	-3
C[C@@H]1CN([C@H](C)CO)C(=O)c2cc(NS(=O)(=O)c3cccs3)ccc2O[C@@H]1CN(C)Cc1ccc(C(=O)Nc2ccccc2N)cc1	-2	·	110*
C[C@@H]1CN([C@H](C)CO)C(=O)c2cccc(NC(=O)c3ccc(-c4nccs4)cc3)c2O[C@@H]1CN(C)Cc1ccc(C(=O)Nc2ccccc2N)cc1	-4	·	142*
